Source: the supplement of paper PMC8728848
Shown is part of a subset that was picked to be rich in the strongest signals.

Assays:
Assay in all cases: glycan array binding signal (z-score within array); higher = stronger binding
Conditions in all cases: glycan notation: IUPAC condensed, linker removed
[1] = molecular target: GlcNAc(b1-2)Man(a1-3)[GlcNAc(b1-2)Man(a1-6)]Man(b1-4)GlcNAc(b1-4)[Fuc(a1-6)]GlcNAc
How it was run: (§1)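 Arrays were curated from the Consortium for Functional Glycomics database, 3228 in total, and kept only where the protein sequence was available. Binding is expressed as a within-array Z-score. This score was averaged across arrays of the same protein sequence at different concentrations or buffers and across linkers, and negative values can be read as non-binding.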

[2] = molecular target: GlcNAc(b1-3)Gal(b1-4)GlcNAc(b1-2)Man(a1-3)[GlcNAc(b1-3)Gal(b1-4)GlcNAc(b1-2)Man(a1-6)]Man(b1-4)GlcNAc(b1-4)GlcNAc
How it was run: as §1

[3] = molecular target: GlcNAc(b1-3)Gal(b1-4)GlcNAc(b1-3)Gal(b1-4)GlcNAc(b1-2)Man(a1-3)[GlcNAc(b1-3)Gal(b1-4)GlcNAc(b1-3)Gal(b1-4)GlcNAc(b1-2)Man(a1-6)]Man(b1-4)GlcNAc(b1-4)GlcNAc
How it was run: as §1

[4] = molecular target: GlcNAc(b1-3)Gal(b1-4)GlcNAc(b1-3)Gal(b1-4)GlcNAc(b1-2)Man(a1-3)[GlcNAc(b1-3)Gal(b1-4)GlcNAc(b1-3)Gal(b1-4)GlcNAc(b1-2)Man(a1-6)]Man(b1-4)GlcNAc(b1-4)[Fuc(a1-6)]GlcNAc
How it was run: as §1

[5] = molecular target: GlcNAc(b1-3)Gal(b1-4)GlcNAc(b1-3)Gal(b1-4)GlcNAc(b1-2)[GlcNAc(b1-3)Gal(b1-4)GlcNAc(b1-3)Gal(b1-4)GlcNAc(b1-6)]Man(a1-6)[GlcNAc(b1-3)Gal(b1-4)GlcNAc(b1-3)Gal(b1-4)GlcNAc(b1-2)Man(a1-3)]Man(b1-4)GlcNAc(b1-4)[Fuc(a1-6)]GlcNAc
How it was run: as §1

[6] = molecular target: Man(a1-2)Man(a1-6)[Man(a1-3)]Man(a1-6)[Man(a1-2)Man(a1-2)Man(a1-3)]Man
How it was run: as §1

[7] = molecular target: Neu5Ac(a2-3)Gal(b1-3)GalNAc(b1-4)[Neu5Ac(a2-8)Neu5Ac(a2-3)]Gal(b1-4)Glc
How it was run: as §1

[8] = molecular target: Neu5Ac(a2-3)Gal(b1-3)GlcNAc6S
How it was run: as §1

[9] = molecular target: Neu5Ac(a2-3)Gal(b1-3)]Neu5Ac(a2-3)Gal(b1-4)]GlcNAc
How it was run: as §1

[10] = molecular target: Neu5Ac(a2-3)Gal(b1-4)GlcNAc(b1-6)[Gal(b1-3)]GalNAc
How it was run: as §1

[11] = molecular target: Neu5Ac(a2-6)GalNAc(b1-4)GlcNAc
How it was run: as §1

[12] = molecular target: Neu5Ac(b2-6)Gal(b1-4)GlcNAc
How it was run: as §1

[13] = molecular target: Neu5Ac(b2-6)GalNAc
How it was run: as §1

[14] = molecular target: Neu5Gc(a2-3)Gal(b1-4)GlcNAc(b1-3)Gal(b1-4)GlcNAc(b1-2)Man(a1-3)[Neu5Gc(a2-3)Gal(b1-4)GlcNAc(b1-3)Gal(b1-4)GlcNAc(b1-2)Man(a1-6)]Man(b1-4)GlcNAc(b1-4)GlcNAc
How it was run: as §1

[15] = molecular target: Neu5Gc(a2-8)Neu5Gc(a2-3)Gal(b1-4)GlcNAc
How it was run: as §1

B1: InvD YPIII (Yersinia pseudotuberculosis), B1JSC0 (protein)
chain: MIKYFSFFKKPEPIVGILPNRQSHHILPTHIRRVAWGTLLLQLFIPLSVSFSPAIAAMKASKADTMVSYSSTEPYVLGSGETVAMVAKKYGITVDELKKINIYRTFSRPFTALTTGDEIDIPRKASPFSVDNNKDNRLSVENTLAGHAVAGATALSNGDVAKSGERMVRSAASNEFNNSAQQWLSQFGTARVQLNINDDFHLDGSAADVLIPLYDNEKSILFTQLGARNKDSRNTVNMGAGVRTFQGNWMYGANTFFDNDLTGKNRRIGVGAEAWTDYLKLSANNYFGITDWHQSRDFIDYNERPANGYDLRAEAYLPSYPQLGGKAMYEKYRGDDVALFGKDNRQKNPHAITAGVNYTPIPLVTIGAEHRAGKGGQNDSNINFQLNYRLGETWQSHIDPSAVAASRTLAGSRYDLVERNNHIVLDYQKQNLVRLSLPDSLAGDPFSQLSVTAQVTATHGLERIDWQSAELMAAGGVLKQTSKNGLEITLPEYQMNRTGGNSYILNAIAYDTQGNASSQASMLITVNAQKINIANSTLVAVPINIEANNSDTSVVTLTLKDDNNIPVTGQDVTFLSPLGTLSAMTDSGNGVYTATLTAGTVSGTTAVSSNINGSALDMTPATVTLNGNSGELSITHSMLVAAPVNIEANGSDTSVVTLTLRDSNNNPVTGQTVTFAGTLGTLGAVTEGSSGVYTATLTAGIMVGTSSITASVNSTALGVTPATVTLNGDSGNLSTTNSTLVAAPVNIEANSSDTSVVTLTLRDNNNNPVTGQTVVFTSTLGTLGNVTEQASGVYTATLTAGTVSGVASLSVSVGGNALGVTPATVTLNGDSGNLSTTNSTLVAAPVNIEANSSDTSVVTLTLRDNNNNPVTGQTVNFAGTLGTLGTVSEGSSGVYTTTLTAGTVAGVASLSVNVGGNALGVTPATVTLNGNSGNLSATNSTLVAAPVNIEANSSDTSVVTLTLRDNNNNPVTGQTVAFTSTLGTLGNVTEQASGVYTATLTAGTVSGVASLSVSVNSNALGVTPATVTLNGDSGNLSTTNSTLVAAPVNIEANSSDTSVVTLTLRDNNNNPVTGQTVAFTSTLGTLGNVTEQASGLYTATLTAGTVSGVASLSVNVGGNALGVTPATVTLNGDSGNLSATNSTLVAAPVNIEANSSDTSVVTLTLRDNNNNPVTGQTVAFTSTLGTLGNVTEQASGLYTATLTAGTVSGVASLSVNVGGTALGVTPATVTLNGDSGNLSTTNSTLVAAPVNIEANSSDTSVVTLTLRDNNNNPVTGQTVAFTSTLGTLGNVTEQASGLYTATLTAGTVSGVASLSVSVNSTALGVTPATVTLNGDSGNLSTTNSTLVAAPVNIEANSSDTSVVTLTLRDNNNNPVTGQTVAFTSTLGTLGNVTEQASGVYTATLTAGTVAGVASLSVNVGGNALGVTPATVTLNGDSGNLSTTNSTLVAAPVNIEANSSDTSVVTLTLRDNNNNPVTGQTVAFTSTLGTLGNVTEQASGVYTATLTAGTVSGVASLSVSVGSSALGVTPATVTLNGDSGNLSTTNSTLVAAPVNIEANNSDTSVVTLTLRDNNNNPVTGQTVAFTSTLGTLGNVTEQASGVYTATLTAGTVSGVASLSVSVNSNALGVTPATVTLNGDSGNLSTTNSTLVAAPVNIEANSSDTSVVTLTLRDNNNNPVTGQTVVFTSTLGTLGNVTEQASGLYTATLTAGTVSGVASLSVSVGGNALGVTGNITLAPGALDAARSILAVNKPSINADDRIGSTITFTAQDAQGNAITGLDIAFMTDLENSQIMTLVDHNDGTYTANINGTQTGIANIAVQSSGATIAGLAATMVTITPGAWNTTQATPVMTVALPITTCQSSSGVYKRYYIGIVTHELYDNYGNEISGILTYNLGAGRYTTVTSQNSSVSGSNGLTRRSNSPVSHFILTSDAYTSQAACYAERIANVNVTITVTAITDDFKTSAVNKVFILGTGSN
glycan array binding signal (z-score) [1]: 0.422
glycan array binding signal (z-score) [2]: -0.006
glycan array binding signal (z-score) [3]: 5.11
glycan array binding signal (z-score) [4]: 2.68
glycan array binding signal (z-score) [5]: 4.27
glycan array binding signal (z-score) [6]: -0.216
glycan array binding signal (z-score) [7]: -0.165
glycan array binding signal (z-score) [8]: -0.22
glycan array binding signal (z-score) [9]: 0.034
glycan array binding signal (z-score) [10]: 0.162
glycan array binding signal (z-score) [11]: -0.312
glycan array binding signal (z-score) [12]: -0.095
glycan array binding signal (z-score) [13]: 0.163
glycan array binding signal (z-score) [14]: 0.122
glycan array binding signal (z-score) [15]: -0.373
